Compound activity deposited in PubChem BioAssay by several laboratories.
Shown are actives, neighbours in structure and some others; about 0.79% of the full set was active somewhere.
HDAC3 inhib: HDAC3 deacetylase inhibitors, primary screen, biochemical, fluorescence, cell-free homogeneous. recombinant HDAC3, fluorogenic peptide/trypsin coupled. AID 2718, 2010. inhibition, % at 8.3 µM. actives 0.15% (n = 320,000). Histone deacetylase 3 (Homo sapiens), O15379; in the data active means inhibition above about 26%, passing the limit was not always enough
Target sequence (O15379 whole entry, looked up): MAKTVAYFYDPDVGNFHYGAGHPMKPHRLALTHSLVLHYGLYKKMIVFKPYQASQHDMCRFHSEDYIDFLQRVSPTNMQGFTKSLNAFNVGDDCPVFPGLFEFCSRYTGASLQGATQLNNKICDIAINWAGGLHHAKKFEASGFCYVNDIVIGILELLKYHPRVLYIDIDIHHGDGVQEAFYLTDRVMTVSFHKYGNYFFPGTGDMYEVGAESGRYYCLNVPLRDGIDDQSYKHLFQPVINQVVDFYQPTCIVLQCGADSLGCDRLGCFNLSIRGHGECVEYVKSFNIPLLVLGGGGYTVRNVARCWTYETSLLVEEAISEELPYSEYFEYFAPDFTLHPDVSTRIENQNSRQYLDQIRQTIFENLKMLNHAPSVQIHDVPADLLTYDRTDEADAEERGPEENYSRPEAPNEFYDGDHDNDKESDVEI
DAGLB inhibitor: DAGLB lipase inhibitors, primary screen, biochemical, fluorescence, HTS; HEK293T DAGLB membrane lysate, EnzChek fluorogenic substrate; Diacylglycerol lipase-beta (Homo sapiens), Q8NCG7; actives 0.059% (n = 340,000); inhibition, % at 5.17 µM; in the data active means inhibition above about 34%;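 further: 0% = enzyme with vehicle and 100% = wells lacking enzyme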
LANA-H2B inh: blockers of LANA interaction with H2A/H2B – biochemical, FP readout, HTS, primary screen. Protein LANA1 (Human herpesvirus 8 type P (isolate GK18)), Q9QR71. cell-free LANA-H2A/H2B peptide, fluorescence polarization. AID 2629, 2010. actives 0.6% (n = 320,000). inhibition, % (concentration not given with the values); in the data active means inhibition mostly above about 10%, no sharp cut-off; inactive means mostly below about 6.7%
iPSC survival up: enhancers of single-cell hiPSC survival, primary screen, ATPlite luminescence. 100% = ROCK inhibitor wells, 0% = DMSO. survival enhancement, % at 20 µM. actives 0.044% (n = 360,000). AID 602274, 2012; in the data active means survival enhancement above about 18%;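 further: cells exposed to compounds for 16 hours before the ATP read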
* marks the source's active call; other numbers are inactive results; / = no result shown; + = active, no number; ! = not confirmed by another sample.

SMILES	HDAC3 inhib	DAGLB inhibitor	LANA-H2B inh	iPSC survival up
COc1cc(C(=O)N/C(=C/c2ccc(F)cc2)C(=O)NC(C(=O)O)c2ccccc2)cc(OC)c1OC (stereo unspecified)	2	0	5	0
Cc1ccc(F)c(S(=O)(=O)NC(=O)C2(C)CCN2C(=O)c2cccc3ccccc23)c1 (stereo unspecified)	/	/	/	0
CCc1nc(N[C@@H](Cc2c[nH]c3ccccc23)C(=O)O)c2oc3ccccc3c2n1	1	2	0	1
COC(=O)c1c(=O)n(O)c2ccc(OC)cc2[n+]1[O-]	2	-6	55*	0
N#CC(C#N)=C/C(C#N)=C(/N)N1CCN(c2ccc(Cl)cc2)CC1	4	1	18*	11
COc1ccc(CCN2CCC(Nc3nc4ccccc4n3Cc3ccc(F)cc3)CC2)cc1	1	0	14*	-3
COc1ccc(S(=O)(=O)N2CCC(C(=O)NCCC3=CCCCC3)CC2)cc1C	0	-3	34*	1
CC1=C(C)CS(=O)N(c2ccc(S(N)(=O)=O)cc2)C1 (stereo unspecified)	2	0	-3	-1
Cc1ccccc1C1CC(c2ccc(F)cc2)Nc2nc(N)nn21 (stereo unspecified)	-1	-1	3	1
CC(=O)Nc1ccccc1C(=O)C(=O)Nc1ccccc1	-1	0	4.6*	0
N#Cc1ccccc1N1CCN(C(=O)c2ccc(NC(=O)c3ccc(Br)o3)cc2)CC1	-5	1	-7	1
Cn1c(N=Nc2ccccc2)nc2ccccc21	6	7	-2	-2
CC(C)C1CC(CCNCc2ccc(N(C)C)cc2)(c2ccccc2)CCO1 (stereo unspecified)	0	-1	7.2*	-3
CCOc1ccc(CCn2c(-c3ccco3)nc3ccccc3c2=O)cc1OCC	4	1	11*	-1
CCCn1c2ccccc2c2cnn(CC(=O)N3CCN(C4CCCCC4)CC3)c(=O)c21	-8	-3	2	0
C[C@@H](NC(=O)c1nc[nH]c1C(=O)N[C@@H](CCCCNC(=O)OC(C)(C)C)C(=O)OC(C)(C)C)c1ccccc1	34*	-3	7	-1
COC(CN(C)C(=O)c1ccc(CS(=O)(=O)c2ccccc2C)o1)OC	-9	-3	14*	0
O=c1c2ccccc2nc(-c2ccco2)n1Cc1ccccc1	3	-5	0	-1
O=S1(=O)CCN(C(CCO)c2cccc(C(F)(F)F)c2)CC1 (stereo unspecified)	-1	0	+	2
CC1CC1C(=O)OCC(=O)Nc1ccccc1Oc1ccccc1 (stereo unspecified)	-13	-12	35*	4
O=C(O)[C@@H]1CCCN1C(=O)COc1ccc2c3c(c(=O)oc2c1)CCC3	-1	-2	0	0
C[C@H](CO)N1C[C@H](C)[C@@H](CN(C)C(=O)Nc2ccc(C(F)(F)F)cc2)Oc2c(NC(=O)NC3CCCCC3)cccc2C1=O	17	1	-3	-1
Cc1ccc(CN2C(=O)CCC2C(=O)NCc2cccnc2)cc1 (stereo unspecified)	-2	1	18*	2
O=C(O)c1cccc2c1-c1ccc(Cl)cc1C2=O	/	1	/	-3
O=C(c1ccccc1)c1cc2ccc(O)cc2oc1=O	0	-4	41*	0
SMILES	HDAC3 inhib	DAGLB inhibitor	LANA-H2B inh	iPSC survival up
O=c1c2ccccc2nc(/C=C/c2cccc([N+](=O)[O-])c2)n1CCO	3	0	19*	-1
O=C(c1ccc(Cl)cc1)N1CCC(C(=O)N2CCCc3ccccc32)CC1	3	1	5	0
O=C(O)C1=C[C@@H](c2ccc(C(F)(F)F)cc2)C[C@@H](OCc2ccc(CO)cc2)O1	34*	2	1	1
c1cnc2c(c1)ccc1cccnc12	3	-1	21*!	-3
C#CCNC(=O)C1=C[C@@H](c2coc3ccccc3c2=O)C[C@@H](OCc2ccc(CO)cc2)O1	36*	0	3	6
COc1ccc(S(=O)(=O)NCC(c2cccnc2)N2CCN(Cc3ccccc3)CC2)cc1 (stereo unspecified)	2	-3	4	-1
COc1cc(/C=C2\SC(=O)N(CCNC(=O)c3sc4cc(F)ccc4c3Cl)C2=O)cc(OC)c1OC	6	-2	15*	0
Cc1c(C(=O)NN2CCCCC2)nn(-c2ccc(Cl)cc2Cl)c1-c1ccc(I)cc1	2	/	-7	/
Cc1ccccc1C(=O)Nc1ccnn1C1CCN(Cc2cnn(C)c2)CC1	-2	2	5	0
Cc1cccc(NC(=O)CSc2nc3nc(C)cc(C)n3n2)c1	12	5	-5	-1
CCOc1nc2cnccc2n(CC(=O)Nc2cccc(C)c2)c1=O	-6	-1	2	0
C=CCC[C@@H](Cc1ccc(F)cc1)C(=O)OC[C@@H](Cc1c[nH]c2ccccc12)NC(=O)[C@@H](CC=C)CC(=O)N(CCO)Cc1ccccc1	-2	0	+	-1
Cc1cc([N+](=O)[O-])nn1CC(=O)NC1CCCCC1	1	1	19*	1
CN(C)C(=C(C#N)C#N)N1CCN(c2ccc(Cl)cc2)CC1	3	-1	2	-2
C=CCC[C@@H](Cc1ccc(F)cc1)C(=O)OC[C@@H](NC(=O)[C@@H](CC=C)CC(=O)N(CCO)Cc1ccccc1)c1ccccc1	38*	-9	3	2
N#CC1=C(N)Oc2c(ccc3cccnc23)C1c1cccnc1 (stereo unspecified)	-6	1	4	-2
CC(/C=C/C=C/c1ccccc1)=N\NC(=O)c1cccnc1	0	-2	8	-3
Cc1ccc(NC(=O)CCS(=O)(=O)c2ccccc2)cc1S(=O)(=O)N1CCCCCC1	/	-1	/	0
C[n+]1c(/C=C/c2ccc(O)cc2)ccc2ccccc21	6	1	-6	-1
CCC1CCCCN1C(=O)COc1ccc2c3c(c(=O)oc2c1)CCC3 (stereo unspecified)	-9	3	32*	-1
COc1ccc(/C=C(\C#N)C(=O)NCCc2ccccc2)cc1OCc1ccccc1	-3	-7	5	3
COc1ccc(-c2nc3cnccn3c2NCc2ccccc2)cc1SC1CCCCC1	29*	-1	-5	0
O=c1cc(-c2ccccc2)oc2ccccc12	5	-6	0	-2
CCOC(=O)Cc1csc(NC(=O)C2CCCN(S(=O)(=O)c3cnc[nH]3)C2)n1 (stereo unspecified)	5	-3	5	-2
